These results are taken from PubChem BioAssay (NCATS).

Test [1] deals with WaGa. The experiment in a line: qHTS assay to identify novel small-molecules to repurpose for Merkel cell carcinoma treatment (AID 1296009). Note: nearly all actives have a fitted effect of over 60% in size. Note: potency is the fitted concentration of half-maximal effect. The conditions noted are these: MCC and control cell lines, CellTiter-Glo viability, 72 h; series mostly up to 46 µM. Summed up:
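Cells were treated for 72 hr at 37 degree celsius with compounds in 8- or 11-point dose response. Viability was read by CellTiter-Glo luminescence, normalized to no-cell (cytotoxicity) and DMSO controls.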

Test [2] has as its system C33A. The experiment in a line: Primary qHTS to identify gynecologic anti-cancer compounds using libraries of approved drugs and bioactive compounds (AID 1345084). Note: nearly all actives have a fitted effect of over 55% in size. Note: potency is the fitted concentration of half-maximal effect. The conditions noted are these: Gynecologic cancer cell panel viability, ATPlite luminescence, 48 h; series mostly up to 57.5 µM. Summed up:
(§1)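 Cell viability after 48 h drug treatment, ATPlite luminescence readout; five doses.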

The test system of test [3] is CAOV3. The description is as above. The conditions noted are these: Gynecologic cancer cell panel viability, ATPlite luminescence, 48 h; series mostly up to 57.5 µM. The gist of the method:
as §1

The test system of test [4] is CASKI. Described as above. As to conditions: Gynecologic cancer cell panel viability, ATPlite luminescence, 48 h; series mostly up to 57.5 µM. The gist of the method: as §1
Test [5] deals with HeLa. The test is described as above. As to conditions: Gynecologic cancer cell panel viability, ATPlite luminescence, 48 h; series mostly up to 57.5 µM. The gist of the method: as §1
Test [6] has as its system Hek293T. Described as above. As to conditions: Gynecologic cancer cell panel viability, ATPlite luminescence, 48 h, control line for the selectivity index; series mostly up to 57.5 µM. Summed up:
as §1

Test [7] deals with JEG-3. The test is described as above. As to conditions: Gynecologic cancer cell panel viability, ATPlite luminescence, 48 h; series mostly up to 57.5 µM. Summed up: as §1
The test system of test [8] is OV90. The description is as above. The conditions noted are these: Gynecologic cancer cell panel viability, ATPlite luminescence, 48 h; series mostly up to 57.5 µM. The gist of the method:
as §1

Test [9] relates to PA-1. Described as above. As to conditions: Gynecologic cancer cell panel viability, ATPlite luminescence, 48 h; series mostly up to 57.5 µM. Summed up:
as §1

Test [10] concerns Tov112D. Described as above. As to conditions: Gynecologic cancer cell panel viability, ATPlite luminescence, 48 h; series mostly up to 57.5 µM. The gist of the method:
as §1

The test system of test [11] is Es-2. Described as above. The conditions noted are these: Gynecologic cancer cell panel viability, ATPlite luminescence, 48 h; series mostly up to 57.5 µM. The gist of the method: as §1
Test [12] can be described thus: qHTS assay to identify inhibitors of the type 1 interferon - major histocompatibility complex class I in skeletal muscle: Counter screen cell viability and HiBit confirmation (AID 1347412). Note: nearly all actives have a fitted effect of over 60% in size. Note: potency is the fitted concentration of half-maximal effect. The conditions noted are these: iHSKM muscle cells + IFN-b, HiBiT or CellTiter-Glo, 24 h; Potency: HiBiT; Viability, at 45.9 µM (top of the series). The gist of the method:
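CRISPR HLA-B*08:01-HiBit immortalized human myoblasts (C25cl48) stimulated with 4 ng/ml IFN-beta and compounds (12-point 1:3, top 46 uM final) for 24 h at 37 C. Duplicate plates read by HiBit lytic luminescence or CellTiter Glo ATP.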

The nature of test [13]: Drug repurposing screens with cells derived from glioblastoma tumor samples (AID 1345199). For activity, negative = cell killing: % is set by controls: 0 for no effect and ±100 for the full control effect. Note: nearly all actives have a fitted effect of over 40% in size. Note: potency is the fitted concentration of half-maximal effect. The conditions noted are these: GBM patient neurospheres viability, ATP luminescence, 48 h. Summed up: (§2)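 Four patient lines of CD133+ GBM neurospheres were screened at several concentrations; hits were retested in those lines plus three slower-growing GBM lines, using 48-hour treatment and ATP-based viability.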

Test [14] deals with astro. The description is as above. As to conditions: viability, ATP luminescence, 48 h; series mostly up to 45.9 µM. The gist of the method: as §2
In test [15] the test system is SKOV3. The experiment in a line: Primary qHTS to identify gynecologic anti-cancer compounds using libraries of approved drugs and bioactive compounds (AID 1345084). Note: nearly all actives have a fitted effect of over 55% in size. Note: potency is the fitted concentration of half-maximal effect. The conditions noted are these: Gynecologic cancer cell panel viability, ATPlite luminescence, 48 h; series mostly up to 57.5 µM. Summed up:
as §1

Test [16] deals with Tov-21-G. The description is as above. As to conditions: Gynecologic cancer cell panel viability, ATPlite luminescence, 48 h; series mostly up to 57.5 µM. The gist of the method:
as §1

In test [17] the target is Nuclear receptor subfamily 1 group I member 2 (Rattus norvegicus) (UniProt Q9R1A7). The experiment in a line: qHTS assay for small molecule activators of the rat pregnane X receptor (rPXR) signaling pathway (AID 651751; call rule not given here; note: 0% is about no effect). The conditions noted are these: rPXR reporter cells, luciferase (One-Glo), 24 h.
Sequence of Nuclear receptor subfamily 1 group I member 2 (Rattus norvegicus) (Q9R1A7 whole entry, looked up): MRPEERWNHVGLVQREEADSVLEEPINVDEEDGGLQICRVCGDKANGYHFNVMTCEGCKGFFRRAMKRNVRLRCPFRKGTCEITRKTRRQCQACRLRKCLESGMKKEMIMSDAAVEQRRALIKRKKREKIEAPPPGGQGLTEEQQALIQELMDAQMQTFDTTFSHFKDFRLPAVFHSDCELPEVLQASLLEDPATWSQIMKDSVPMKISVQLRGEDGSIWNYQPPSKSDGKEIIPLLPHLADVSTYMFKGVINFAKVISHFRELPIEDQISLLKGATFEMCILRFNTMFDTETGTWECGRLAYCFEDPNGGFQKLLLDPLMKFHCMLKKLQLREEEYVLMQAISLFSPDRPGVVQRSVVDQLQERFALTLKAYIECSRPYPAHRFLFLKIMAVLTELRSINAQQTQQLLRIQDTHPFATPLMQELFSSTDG
The nature of test [18]: qHTS assay for small molecule activators of the human pregnane X receptor (PXR) signaling pathway (AID 720659; call rule not given here; note: 0% is about no effect).
Where [19] appears, read: at 45.9 µM (top of the series), tumour line B.
Setting [20] is: at 45.9 µM (top of the series), tumour line D.
Where [21] appears, read: at 46.1 µM (top of the series), tumour line C.

“And” between values parts separate entries of the source, which are not always exact repeats. Identical values can stand only once. Values without a mark were called inactive. Records with an inconclusive call do not appear. The source made the active and inactive calls. Unless noted, calls come from the whole dose curve; as a rule, active = well fitted curve in the direction sought with a large enough effect; inconclusive = small, poorly fitted or top-dose-only effect, or another doubt; inactive = no such curve, though single readings can be large; an effect the other way counts as inactive or inconclusive.

Take `Cc1cc(-c2ccc(CC(=O)Nc3ccc(-c4cccnc4)cc3)cc2)ccn1`: the Potency result in test [1] is “inactive”.

In the case of `Cc1c(CN2CCN(C(=O)C(C)C)CC2)sc2c(N3CCOCC3)nc(-c3cnc(N)nc3)nc12`, the Potency result in [1] was “inactive”.

For `Cc1ccc(NC(=O)c2cccc(C(C)(C)C#N)c2)cc1Nc1ccc2ncn(C)c(=O)c2c1`, the Potency entry in [1] is “inactive”.

In the case of `N#CC[C@H](C1CCCC1)n1cc(-c2ncnc3[nH]ccc23)cn1`, the Potency entry in test [1], in test [2], in test [3], in test [4], in test [5] and in test [6] was “inactive” in each case. In addition, the Potency result in test [7], in [8], in test [9] and in [10] was “inactive” in each case.

For the compound `CS(=O)(=O)c1cccc(CNc2nc(Nc3ccc4c(c3)CCC(=O)N4)ncc2C(F)(F)F)c1`, the Potency in [1] was 16.6 µM (active); in [12], 11.1 µM (active). Besides, the Potency entry in test [2], in test [3], in test [4], in [11], in test [6] and in test [8] was “inactive” each time. Besides, the Potency result in test [10] was “inactive”.

For `c1ccc(-c2nn3c(c2-c2ccnc4cc(OCCN5CCOCC5)ccc24)CCC3)nc1`, the Potency in [1] is 14.8 µM (active).

On to `Nc1nc2[nH]cc(CCc3ccc(C(=O)N[C@@H](CCC(=O)O)C(=O)O)cc3)c2c(=O)[nH]1`, for which the Potency in test [1] is 2.35 µM (active); in test [13] (tumour line A), 251 nM (active). Also, the activity, negative = cell killing in [13] (setting [19]) was -23.6%; in test [13] (setting [20]), -14.3%. Further, in test [14], the Potency entry is “inactive”.

As to `Nc1nc2c(ncn2COCCO)c(=O)[nH]1`, the Potency result in [2], in [3], in test [11], in [5], in test [6] and in [7] was “inactive” in each case. Besides, the Potency entry in test [8], in test [9], in test [15], in test [16], in test [10] and in test [14] was “inactive” throughout. Further, the activity, negative = cell killing in [13] (at 20 µM (top of the series), tumour line C) is -13.6%; in test [13] (at 21.2 µM (top of the series), tumour line B), -4.96%; in [13] (at 21.3 µM (top of the series), tumour line A) it was -33.2%.

On to `Cc1ccc(-n2nc(C(C)(C)C)cc2NC(=O)Nc2ccc(OCCN3CCOCC3)c3ccccc23)cc1`, for which the Potency entry in test [1], in [2], in test [4], in [11], in test [5] and in test [6] was “inactive” throughout. The Potency entry in [7], in test [8], in [9], in test [15], in [16] and in [10] was “inactive” in each case. In addition, the activity, negative = cell killing in test [13] (setting [19]) is 12.9%; in test [13] (setting [20]) it was -19.4%; in test [13] (setting [21]) it was -25.6%.

`Cc1cc(Nc2nc(N[C@@H](C)c3ncc(F)cn3)ncc2Cl)n[nH]1`: the Potency result in test [2], in [11], in [6] and in test [7] was “inactive” throughout. In addition, the Potency was 4.47 µM (active) in [5], 14.1 µM (active) in test [16] and 1.4 µM (active) in test [12].

`CCc1cc(Nc2nccc(-c3c(-c4ccc(OC)c(C(=O)Nc5c(F)cccc5F)c4)nc4ccccn34)n2)c(OC)cc1N1CCC(N2CCN(S(C)(=O)=O)CC2)CC1`: the Potency entry in test [1], in test [2], in [3], in test [4], in test [11] and in [6] was “inactive” throughout. Further, the Potency entry in test [7], in test [8], in [15], in test [16], in [10] and in test [12] was “inactive” each time.

As to `Nc1nccc(-c2ccc3noc(-c4ccc(Cl)cc4)c3c2)n1`, the Potency entry in [1] was “inactive”.

On to `Cn1cnc([N+](=O)[O-])c1Sc1ncnc2nc[nH]c12`, for which the Potency in test [1] is 1.91 µM (active); in test [2] it was 8.91 µM (active) and 7.94 µM (active); in [4], 1.26 µM (active) and 3.55 µM (active); in test [11] it was 3.16 µM (active) and 10 µM (active); in test [5] it was 1.41 µM (active); in test [6] it was 15.8 µM (active) and 28.2 µM (active). In addition, the Potency in [7] is 3.16 µM (active); in test [8] it was 3.98 µM (active) and 7.08 µM (active); in [9], 1.12 µM (active) and 7.08 µM (active); in test [16], 1.12 µM (active) and 3.16 µM (active); in test [10], 5.62 µM (active) and 7.08 µM (active); in test [13] (tumour line A), 2510 nM (active). Besides, the Potency entry in test [3] and in [15] was “inactive” throughout. Moreover, the activity, negative = cell killing in [13] (setting [19]) is -21.8%; in test [13] (setting [21]), -41.7%. In test [17], the max response was -0.454% and -2.45%. Moreover, the outcome in test [18] was inactive.
